From PubChem BioAssay (NCI)
Compounds without any hit were thinned out: in the full panel of roughly 79,000, 15% have a hit. Activity calls are given as the source filed them. Cut-off read from the data, not from the text of the source: active = growth inhibition above about 70%; inactive = the rest.

Key:
[1] = NCI Yeast Anticancer Drug Screen. Data for the rad52 strain (AID 147);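 note: 0% = growth of vehicle-treated control cultures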; conditions: S. cerevisiae rad52 mutant growth inhibition, hits give high values
Summary of the method: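 Here a repair-compromised yeast strain receives each compound; its growth is then quantified and normalised to vehicle-only controls.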

[2] = NCI Yeast Anticancer Drug Screen. Data for the wt1 strain (AID 149);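 note: 0% = growth of vehicle-treated wt1 cultures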; conditions: S. cerevisiae wt1 strain (SPY 50644) growth inhibition, hits give high values
Summary of the method: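 Each compound is tested on wt1 yeast and the loss of growth versus vehicle gives the inhibition value.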

[3] = NCI Yeast Anticancer Drug Screen. Data for the rad50EPP+ strain (AID 151);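 note: 0% = growth of vehicle-treated control cultures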; conditions: S. cerevisiae rad50 mutant strain, hits give high values
Summary of the method: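 Read-out is yeast growth inhibition relative to vehicle; cells used were the rad50EPP+ strain.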

[4] = NCI Yeast Anticancer Drug Screen. Data for the mgt1 strain (AID 153); conditions: S. cerevisiae mgt1 mutant growth inhibition, hits give high values
Summary of the method: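 Measured: inhibition of mgt1 yeast growth by compound, normalized to vehicle-treated cultures.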

[5] = NCI Yeast Anticancer Drug Screen. Data for the rad50 strain (AID 155);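 note: 0% = growth of vehicle-only cultures of the same strain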; conditions: S. cerevisiae rad50 strain growth inhibition, hits give high values
Summary of the method: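 Vehicle-treated cultures provide the reference for the growth inhibition reported for compound-exposed, repair-deficient yeast.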

[6] = NCI Yeast Anticancer Drug Screen. Data for the mec2-1 strain (AID 157); conditions: S. cerevisiae mec2-1 strain, hits give high values
Summary of the method: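 Using mec2-1 yeast: add compound, measure growth, express inhibition versus vehicle-treated cultures.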

[7] = NCI Yeast Anticancer Drug Screen. Data for the rad14 strain (AID 159);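 note: 0% = growth of vehicle-treated control cultures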; conditions: S. cerevisiae rad14 strain growth inhibition, hits give high values
Summary of the method: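 Inhibition of growth is reported for a repair-deficient yeast mutant following compound treatment, calculated relative to cultures that received vehicle.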

[8] = NCI Yeast Anticancer Drug Screen. Data for the sgs1 mgt1 strain (AID 161);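 note: 0% = growth of cultures given vehicle only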; conditions: S. cerevisiae sgs1 mgt1 strain, hits give high values
Summary of the method: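 Yeast cells carrying a defined DNA-repair defect were exposed to test compounds. Growth inhibition was measured relative to vehicle-treated controls.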

[9] = NCI Yeast Anticancer Drug Screen. Data for the CLN2oe strain (AID 163);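 note: 0% = growth of vehicle-only control cultures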; conditions: S. cerevisiae CLN2oe strain, hits give high values
Summary of the method: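 Whole-cell yeast growth assay. A strain engineered for altered cell-cycle control received compound, and inhibition relative to vehicle-treated cultures was recorded.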

[10] = NCI Yeast Anticancer Drug Screen. Data for the cln2 rad14 strain (AID 165);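 note: 0% = growth equal to vehicle treated cultures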; conditions: S. cerevisiae cln2 rad14 strain, hits give high values
Summary of the method: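 Yeast strain cln2 rad14, bearing defects in cell cycle control and DNA repair, serves as the test system; values reflect growth inhibition compared with vehicle.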

[11] = NCI Yeast Anticancer Drug Screen. Data for the bub3 strain (AID 167); conditions: S. cerevisiae bub3 mutant strain, hits give high values
Summary of the method: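 Mutant yeast screening strain plus compound; vehicle-treated cultures serve as the 0% inhibition reference.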

[12] = NCI Yeast Anticancer Drug Screen. Data for the wt2 strain (AID 169); conditions: S. cerevisiae wt2 strain growth inhibition, hits give high values
Summary of the method: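 Treated yeast vs. vehicle-treated yeast: growth inhibition determined.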

[13] = NCI Yeast Anticancer Drug Screen. Data for the mlh1 strain (AID 171);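 note: 0% = growth of vehicle-treated control cultures of the same strain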; conditions: S. cerevisiae mlh1 strain growth inhibition, hits give high values
Summary of the method: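 A yeast strain with a defined genetic lesion serves as the test organism. Cultures receive compound or vehicle, and growth is measured.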

[14] = NCI Yeast Anticancer Drug Screen. Data for the sgs1 strain (AID 173);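 note: 0% = growth of vehicle-only control cultures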; conditions: S. cerevisiae sgs1 mutant, hits give high values
Summary of the method: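 A genetically defined yeast mutant is incubated with the test compound, and its growth is compared to that of the same strain given vehicle.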

[15] = NCI Yeast Anticancer Drug Screen. Data for the mlh1 rad18 strain (AID 175); conditions: S. cerevisiae mlh1 rad18 strain growth inhibition, hits give high values
Summary of the method: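 Steps: expose repair-defective yeast to compound; measure growth; express inhibition against vehicle-treated controls.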

[16] = NCI Yeast Anticancer Drug Screen. Data for the rad18 strain (AID 177); conditions: S. cerevisiae rad18 mutant growth inhibition, hits give high values
Summary of the method: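 Measured value is growth inhibition of a yeast strain bearing a DNA repair alteration, referenced to vehicle-treated cells.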

[17] = at 5.0 µM (retest, dose inferred, filed as 0.5)
[18] = at 50.0 µM (retest, dose inferred, filed as 5.0)

Measured: growth inhibition

O=C(COC(=O)c1cc(O)c(O)c(O)c1)c1ccc(-c2ccccc2)cc1
active: [1]; at 100.0 µM 96% | [2]; at 100.0 µM 97% | [3]; at 33.0 µM 91% | [3]; at 100.0 µM 96% | [5]; [18] 94% | [5]; at 100.0 µM 95% | [6]; [18] 95% | [6]; at 100.0 µM 97% | [7]; at 100.0 µM 95% | [8]; [18] 98% | [9]; at 100.0 µM 83% | [11]; [18] 97% | [11]; at 100.0 µM 97% | [12]; at 100.0 µM 95% | [13]; at 100.0 µM 95% | [14]; at 100.0 µM 97% | [15]; [18] 97% | [16]; at 100.0 µM 95%
inactive: [1]; at 1.2 µM -2% | [1]; at 3.7 µM 2% | [1]; at 11.0 µM 8% | [1]; at 33.0 µM 38% | [2]; at 1.2 µM -3% | [2]; at 3.7 µM -3% | [2]; at 11.0 µM -2% | [2]; at 33.0 µM 10% | [3]; at 1.2 µM 6% | [3]; at 3.7 µM 21% | [3]; at 11.0 µM 47% | [4]; at 1.2 µM -1% | [4]; at 3.7 µM -1% | [4]; at 11.0 µM 0% | [4]; at 33.0 µM 46% | [4]; at 100.0 µM 39% | [5]; at 1.2 µM -1% | [5]; at 3.7 µM 1% | [5]; [17] -16% | [5]; at 11.0 µM 11% | [5]; at 33.0 µM 42% | [5]; at 50.0 µM 45.9% | [6]; at 1.2 µM -3% | [6]; at 3.7 µM -3% | [6]; [17] 6% | [6]; at 11.0 µM 3% | [6]; at 33.0 µM 34% | [6]; at 50.0 µM 30.4% | [7]; at 1.2 µM 1% | [7]; at 3.7 µM 1% | [7]; at 11.0 µM 9% | [7]; at 33.0 µM 44% | [8]; [17] 7% | [8]; at 50.0 µM 60.9% | [9]; at 1.2 µM -6% | [9]; at 3.7 µM -9% | [9]; at 11.0 µM -11% | [9]; at 33.0 µM -1% | [10]; [17] -84% | [10]; [18] -12% | [10]; at 50.0 µM 0.6% | [11]; at 1.2 µM -4% | [11]; at 3.7 µM -3% | [11]; [17] 3% | [11]; at 11.0 µM -3% | [11]; at 33.0 µM 21% | [11]; at 50.0 µM 59.2% | [12]; at 1.2 µM -3% | [12]; at 3.7 µM -5% | [12]; at 11.0 µM -4% | [12]; at 33.0 µM 66% | [13]; at 1.2 µM -3% | [13]; at 3.7 µM 0% | [13]; at 11.0 µM 4% | [13]; at 33.0 µM 57% | [14]; at 1.2 µM -1% | [14]; at 3.7 µM 1% | [14]; at 11.0 µM 11% | [14]; at 33.0 µM 63% | [15]; [17] 19% | [15]; at 50.0 µM 40.2% | [16]; at 1.2 µM -1% | [16]; at 3.7 µM 2% | [16]; at 11.0 µM 12% | [16]; at 33.0 µM 58%

Cc1nc(-[n+]2nc(-c3ccncc3)nn2-c2ccccc2)sc1C
active: [4]; at 100.0 µM 78% | [6]; at 50.0 µM 78.5% | [8]; [18] 76% | [8]; at 50.0 µM 74.8% | [12]; at 100.0 µM 72% | [13]; at 100.0 µM 72% | [14]; at 100.0 µM 77% | [15]; at 50.0 µM 76.2%
inactive: [1]; at 1.2 µM -2% | [1]; at 3.7 µM -2% | [1]; at 11.0 µM 0% | [1]; at 33.0 µM 38% | [1]; at 100.0 µM 5% | [2]; at 1.2 µM -1% | [2]; at 3.7 µM -2% | [2]; at 11.0 µM -14% | [2]; at 33.0 µM 9% | [2]; at 100.0 µM -11% | [3]; at 1.2 µM 3% | [3]; at 3.7 µM 16% | [3]; at 11.0 µM 41% | [3]; at 33.0 µM 44% | [3]; at 100.0 µM 36% | [4]; at 1.2 µM -4% | [4]; at 3.7 µM -5% | [4]; at 11.0 µM 8% | [4]; at 33.0 µM 54% | [5]; at 1.2 µM -3% | [5]; at 3.7 µM -46% | [5]; [17] 1% | [5]; at 11.0 µM 3% | [5]; at 33.0 µM 48% | [5]; [18] 21% | [5]; at 50.0 µM 66.2% | [5]; at 100.0 µM 58% | [6]; at 1.2 µM -1% | [6]; at 3.7 µM -2% | [6]; [17] 0% | [6]; at 11.0 µM -3% | [6]; at 33.0 µM 33% | [6]; [18] -28% | [6]; at 100.0 µM 39% | [7]; at 1.2 µM -2% | [7]; at 3.7 µM -3% | [7]; at 11.0 µM -7% | [7]; at 33.0 µM 8% | [7]; at 100.0 µM 1% | [8]; [17] 7% | [9]; at 1.2 µM -4% | [9]; at 3.7 µM -3% | [9]; at 11.0 µM -6% | [9]; at 33.0 µM 25% | [9]; at 100.0 µM 14% | [10]; [17] 0% | [10]; [18] 11% | [10]; at 50.0 µM 63.9% | [11]; at 1.2 µM -1% | [11]; at 3.7 µM -5% | [11]; [17] -45% | [11]; at 11.0 µM -5% | [11]; at 33.0 µM 38% | [11]; [18] 60% | [11]; at 50.0 µM 48% | [11]; at 100.0 µM 18% | [12]; at 1.2 µM -2% | [12]; at 3.7 µM 2% | [12]; at 11.0 µM 18% | [12]; at 33.0 µM 50% | [13]; at 1.2 µM -2% | [13]; at 3.7 µM -5% | [13]; at 11.0 µM 7% | [13]; at 33.0 µM 58% | [14]; at 1.2 µM -2% | [14]; at 3.7 µM 7% | [14]; at 11.0 µM 45% | [14]; at 33.0 µM 69% | [15]; [17] 3% | [15]; [18] 48% | [16]; at 1.2 µM 1% | [16]; at 3.7 µM 3% | [16]; at 11.0 µM 7% | [16]; at 33.0 µM 46% | [16]; at 100.0 µM 45%
